Results taken from PubChem BioAssay AID1851 (National Center for Advancing Translational Sciences (NCATS), 2009).
Values joined by “and” are separate entries in the source; they are usually repeats but may differ in a detail not shown here. Equal entries are not always repeated. Out of some 16,000 compounds screened, about 5,100 (32%) were called active. About 25% were inconclusive and are not listed. The call rests on the fitted dose curve; in most records, active means well fitted curve in the direction sought with a large enough effect; inconclusive means small, poorly fitted or top-dose-only effect, or effect the other way; inactive means no such curve, though single readings can be large or run the other way. The list shows a part of the results.

Target: Cytochrome P450 3A4 (Homo sapiens) (UniProt P08684)
Sequence (P08684 whole entry, looked up): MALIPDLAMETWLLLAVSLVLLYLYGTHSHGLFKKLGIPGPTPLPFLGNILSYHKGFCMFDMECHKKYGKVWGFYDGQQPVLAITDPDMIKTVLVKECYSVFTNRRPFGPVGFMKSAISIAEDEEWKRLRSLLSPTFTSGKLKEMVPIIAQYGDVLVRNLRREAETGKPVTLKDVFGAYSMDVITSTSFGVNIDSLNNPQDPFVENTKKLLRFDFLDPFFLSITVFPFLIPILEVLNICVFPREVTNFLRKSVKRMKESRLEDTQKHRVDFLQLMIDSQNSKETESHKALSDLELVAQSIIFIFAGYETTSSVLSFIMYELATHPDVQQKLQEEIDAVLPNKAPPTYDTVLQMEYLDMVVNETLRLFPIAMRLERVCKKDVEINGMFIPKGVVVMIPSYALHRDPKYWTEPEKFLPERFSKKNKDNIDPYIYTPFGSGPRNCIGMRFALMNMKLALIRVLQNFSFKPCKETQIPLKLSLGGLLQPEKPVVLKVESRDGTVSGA
Test: Cytochrome panel assay with activity outcomes
Details: recombinant CYP, pro-luciferin dealkylation, luminescence, p450-cyp3a4; series mostly up to 57.1 µM
On the % scale 0 is the no-effect control and ±100 the full control effect.

AC50, active:
COc1cccc(-c2cncnc2Nc2ccc(F)cc2)c1 0.794 µM, CCC(C)N1C(=O)S/C(=C/c2ccc(Sc3nc4ccccc4[nH]3)o2)C1=O (stereo unspecified) 1.12 µM, COc1ccc(Oc2ncc3nc(C)c(=O)n(C[C@H]4CCCO4)c3n2)cc1 3.98 µM, COc1ccc2[nH]cc(CCNc3ncnc4ccc(-c5ccc6c(c5)OCO6)cc34)c2c1 2 µM, Cc1noc(C)c1C(=O)N1CCC[C@@]2(CCN(C(=O)Nc3ccccc3)C2)C1 15.8 µM, Cc1ccc(OCC(O)Cn2c3ccccc3c3ccccc32)cc1 (stereo unspecified) 17.8 µM, C[N+]1(C)CCc2cc3c(cc2[C@@H]1[C@@H]1C(=O)Oc2c1ccc1c2OCO1)OCO3 12.6 µM and 15.8 µM, C/C(CCN1CCCCc2nc(C)c(C)cc21)=N\O[C@@H](C)c1cn([C@H](CO)Cc2ccccc2)nn1 3.98 µM and 5.01 µM, COc1ccccc1CC(=O)Nc1cc2oc3ccccc3c2cc1OC 7.08 µM, Cc1ccc(C2C3=C(CCCC3=O)Nc3nc(SCC(=O)NCc4ccco4)[nH]c(=O)c32)cc1 (stereo unspecified) 7.94 µM, Cn1c(O)c(C(C#N)=C2N=c3ccccc3=N2)c2ccccc21 3.55 µM, CCC/C=C(\CCC)C(NS(=O)(=O)c1ccc(C(F)(F)F)cc1)c1ccccc1 (stereo unspecified) 10 µM, COCCn1c(=O)c(CCc2ccccc2)nc2cncnc21 7.94 µM, COc1ncc2nc(-c3cn(C)c4ccccc34)c(=O)n(Cc3ccc(F)cc3)c2n1 6.31 µM, Cc1ccc(-n2c(C)nnc2SCC(=O)N2CCc3ccccc3C2)cc1C 8.91 µM, COc1cccc(OC)c1OCCNC[C@@H]1COc2ccccc2O1 2 µM and 2.51 µM, O=C(NCc1ccc2c(c1)OCO2)C1CC(c2cccc(Br)c2)=NO1 (stereo unspecified) 0.708 µM, CCOc1ccc(C(Nc2ccc(C)cc2)P2(=O)OCC(C)(C)CO2)cc1 (stereo unspecified) 3.98 µM, COc1ccc2[nH]cc(CCNc3ccnc(-c4ccccc4C)n3)c2c1 3.16 µM, COc1ccccc1N(CC(=O)NCC1CCCO1)C(=O)CNS(=O)(=O)c1ccc(C)cc1 (stereo unspecified) 7.94 µM, CCOc1ccc(N(CC(=O)NCc2ccc(OC)cc2)S(=O)(=O)c2c(C)noc2C)cc1 0.631 µM, c1ccc(Nc2nc(-c3ccc4c(c3)OCO4)nc3ccccc23)cc1 5.01 µM, Cc1cc(C)c2cc(C#N)c(NCCOC(=O)c3ccccc3C)nc2c1 7.08 µM, CN(C)C(=O)c1ccc(-c2cncnc2NCCc2cnc[nH]2)cc1 6.31 µM, C/C(N)=C(/C#N)C(=O)CSc1nnc(COc2cc(C)ccc2C)o1 3.55 µM, Cc1ccc(N2C(=O)CC(c3ccsc3)C3=C2CC(C)(C)CC3=O)cc1 (stereo unspecified) 2.24 µM, Cc1cnc(CNc2ncncc2-c2c(C)noc2C)cn1 12.6 µM, Cn1cc(-c2nc3cncnc3n(CCN)c2=O)c2ccccc21 12.6 µM, Cc1ccccc1-c1nc(NCc2cccnc2)c2ccccc2n1 0.501 µM, CN(C)c1ccc(-c2cc(NCc3ccccc3)ncn2)cc1 15.8 µM, COc1ccc(C2C(C#N)=C(N)Oc3n[nH]c(C)c32)cc1CN1CCN(c2ccc(F)cc2)CC1 (stereo unspecified) 8.91 µM, CN(CCOc1ccc(C[C@H](Nc2ccccc2C(=O)c2ccccc2)C(=O)O)cc1)c1ccccn1 10 µM, NCCn1c(=O)c(CCc2ccccc2)nc2cncnc21 15.8 µM, c1cncc(-c2cncnc2-n2ccnc2)c1 7.94 µM, CS(=O)(=O)Nc1cccc(-c2ccc3ncnc(Nc4ccc(F)cc4)c3c2)c1 7.94 µM, COc1cccc(Cn2c(=O)cnc3cnc(OC)nc32)c1 10 µM, Cc1ccccc1-c1ccc2ncnc(NCc3cccs3)c2c1 3.98 µM, Cc1cccc(NC(=O)CC2Nc3cccc4cccc(c34)NC2=O)c1 (stereo unspecified) 2.51 µM, Cn1cc([N+](=O)[O-])c(C(=O)Nc2cc(Oc3cccnc3)cc([N+](=O)[O-])c2)n1 0.501 µM, Cc1[nH]n(C(C)(C)C)c(=O)c1Sc1ccc(Cl)cc1 15.8 µM, Cc1sc2nc(SCC(=O)C(C)(C)C)n(Cc3ccco3)c(=O)c2c1C 11.2 µM, Cc1c(/N=C/c2ccco2)n(Cc2ccccc2)c2ccccc12 7.08 µM, CCSc1nc2c(c(=O)[nH]1)C(c1ccncc1)C(C(=O)OC(C)C)=C(C)N2 (stereo unspecified) 1.12 µM

AC50, inactive:
c1ccc(-c2noc(-c3ccc4ccccc4c3)n2)cc1, CCOc1ccc(NC(=S)NC(=O)/C=C/c2ccc(OC)c(OC)c2)c([N+](=O)[O-])c1, Cc1nc2cnc(N(C)C)nc2n(CCC#N)c1=O, C1CCc2nnnn2CC1, Cc1c(N(C)C)c(=O)n(-c2ccccc2)n1C, NC(N)=NC(=O)c1nc(Cl)c(N)nc1N, COc1ccccc1CNS(=O)(=O)c1ccc2[nH]cc(C(=O)O)c(=O)c2c1, COc1cccc(C(=O)n2c(SC)nc3cc4c(cc32)OCCO4)c1, Cc1ccc(S(=O)(=O)CC(O)CN2CCCC2=O)cc1 (stereo unspecified), C[C@@H](CN1CCC(Cc2ccccc2)CC1)[C@@H](O)c1ccc(O)cc1, Cc1cc(C)cc(OCC(=O)Nc2ccc3c4c(cccc24)CC3)c1, NC(N)=NC[C@@H]1COC2(CCCCC2)O1, Cc1nc2cnc(N3CCN(C)CC3)nc2n(C)c1=O, COc1ccc(CCN2C(=NC(=O)CCC(=O)O)SC3CS(=O)(=O)CC32)cc1 (stereo unspecified), N#C/C(=C\c1cccs1)C(=O)NCC1CCCO1 (stereo unspecified), O=C(c1cnccn1)N1CCC2(CC1)CN(Cc1nccs1)C2, COCCn1c(=O)c(-c2ccccc2)nc2cnc(Nc3cccc(OC)c3)nc21, CC1CC(=O)c2cnc(N)nc2C1 (stereo unspecified), O=C(Nc1cccc(F)c1)Nc1ccccn1, CCCCN(C)CCCNC(=O)c1ccc(N2CCCC2=O)cc1, CNc1cc(-c2ccccc2C)ncn1, COc1ccccc1CN1CCC2(CC1)CCN(C(=O)c1c(C)noc1C)CC2, CN(C)c1ncc2nc(-c3cccs3)c(=O)n(-c3ccccc3)c2n1, C[C@@H]1O[C@H](O[C@@H]2[C@H](C)O[C@H](O[C@@H]3[C@H](C)O[C@H](O[C@H]4CC[C@]5(C)[C@@H](CC[C@@H]6[C@H]5C[C@@H](O)[C@]5(C)[C@@H](C7=CC(=O)OC7)CC[C@]65O)C4)C[C@@H]3O)C[C@@H]2O)C[C@H](O)[C@@H]1O, Cc1cc2c(cc1S(N)(=O)=O)S(=O)(=O)CCC2, COC(=O)c1cc2c(ccn2-c2ccc(F)cc2)n1CC(C)C, CNC(=O)[C@@H]1O[C@@H](n2cnc3c(N)ncnc32)[C@@H](O)[C@H]1O, COc1cnc(-c2ccccn2)nc1Sc1c(Cl)cccc1Cl, O=C(Nc1cccc(C(=O)Nc2ccc(S(=O)(=O)O)c3cc(S(=O)(=O)O)cc(S(=O)(=O)O)c23)c1)Nc1cccc(C(=O)Nc2ccc(S(=O)(=O)O)c3cc(S(=O)(=O)O)cc(S(=O)(=O)O)c23)c1, Cc1cccc(NC(=O)C2CCN(S(=O)(=O)c3cccc4nsnc34)CC2)n1

activity, negative = inhibition, inactive:
O=C(c1cnc(N2CCN(c3ncccn3)CC2)c2ccccc12)N1CCN(c2ccccn2)CC1 -7.43% [at 11.4 µM], Cc1ccc(S(=O)(=O)N[C@H](C(=O)O)C(C)C)cc1 -11.9% [at 11.4 µM], CC(C)=NO[C@@H](C)c1cn([C@H](CO)Cc2ccccc2)nn1 -28.8% [at 11.4 µM] and -23.4% [at 11.4 µM], Cc1nn(C)cc1C(=O)NNC(=S)Nc1ccccc1 3.36% [at 2.29 µM], CCCS(=O)(=O)N1CCCC(C(=O)NCCCN2CCN(c3ccc(F)cc3)CC2)C1 (stereo unspecified) 14.9% [at 2.29 µM], COC(=O)Nc1nc2ccc(C(=O)c3ccccc3)cc2[nH]1 -1.41% [at 25.6 µM], CCCOc1ccc(C(=O)NC(=S)Nc2nc3ccc(C)cc3s2)cc1 13.6% [at 2.29 µM], CC1CCN(C(=S)c2ccc(O)cc2)CC1 11.7% [at 2.29 µM], COC(=O)Cn1cc(/C=N/NC(=O)c2ccc(C#N)cc2F)c2ccccc21 -10.5% [at 2.29 µM], Cc1ccc(C2CC(=O)c3cnc(N4CCc5ccccc5C4)nc3C2)cc1 (stereo unspecified) -6% [at 2.29 µM], Cc1cn(CC[C@H](N)C(=O)O)c(=O)[nH]c1=O -9% [at 11.4 µM], O=C(O)/C=C\C(=O)Nc1ncn[nH]1 -3.91% [at 11.4 µM], CN(C/C=C\c1ccccc1)Cc1cccc2ccccc12 -6.8% [at 25.6 µM], O=C(O)CC[C@@H](C(=O)O)N1C(=O)[C@@H]2[C@@H]3CC[C@H](C3)[C@@H]2C1=O -4.14% [at 11.4 µM], O=C(O)Cc1cc(Cl)ccc1O -2.24% [at 11.4 µM], Cc1ccc(S(=O)(=O)N[C@H](CN)C(=O)O)cc1 -20.1% [at 11.4 µM], CCCCOC(=O)c1ccc(O)cc1 -25.7% [at 25.6 µM], O=C(O)C/C(=C\c1ccccc1)C(=O)O -16.3% [at 11.4 µM]
